USP30 block: human USP30 deubiquitinase inhibition; Q70CQ3; purified USP30, Ub-rhodamine cleavage fluorescence; inhibition, % at 25 µM; 47,000 tested, 5.3% active; AID 1645860
USP17 block: human USP17-like deubiquitinase inhibition. inhibition, % at 50 µM. 47,000 tested, 6.5% active. purified USP17, Ub-rhodamine cleavage fluorescence, 3 h. A8MUK1
USP8 block: human USP8 deubiquitinase inhibition | 47,000 tested, 4.2% active | P40818 | inhibition, % at 20 µM | purified USP8, Ub-rhodamine cleavage fluorescence, 30 min
Target sequence (P40818 whole entry, looked up): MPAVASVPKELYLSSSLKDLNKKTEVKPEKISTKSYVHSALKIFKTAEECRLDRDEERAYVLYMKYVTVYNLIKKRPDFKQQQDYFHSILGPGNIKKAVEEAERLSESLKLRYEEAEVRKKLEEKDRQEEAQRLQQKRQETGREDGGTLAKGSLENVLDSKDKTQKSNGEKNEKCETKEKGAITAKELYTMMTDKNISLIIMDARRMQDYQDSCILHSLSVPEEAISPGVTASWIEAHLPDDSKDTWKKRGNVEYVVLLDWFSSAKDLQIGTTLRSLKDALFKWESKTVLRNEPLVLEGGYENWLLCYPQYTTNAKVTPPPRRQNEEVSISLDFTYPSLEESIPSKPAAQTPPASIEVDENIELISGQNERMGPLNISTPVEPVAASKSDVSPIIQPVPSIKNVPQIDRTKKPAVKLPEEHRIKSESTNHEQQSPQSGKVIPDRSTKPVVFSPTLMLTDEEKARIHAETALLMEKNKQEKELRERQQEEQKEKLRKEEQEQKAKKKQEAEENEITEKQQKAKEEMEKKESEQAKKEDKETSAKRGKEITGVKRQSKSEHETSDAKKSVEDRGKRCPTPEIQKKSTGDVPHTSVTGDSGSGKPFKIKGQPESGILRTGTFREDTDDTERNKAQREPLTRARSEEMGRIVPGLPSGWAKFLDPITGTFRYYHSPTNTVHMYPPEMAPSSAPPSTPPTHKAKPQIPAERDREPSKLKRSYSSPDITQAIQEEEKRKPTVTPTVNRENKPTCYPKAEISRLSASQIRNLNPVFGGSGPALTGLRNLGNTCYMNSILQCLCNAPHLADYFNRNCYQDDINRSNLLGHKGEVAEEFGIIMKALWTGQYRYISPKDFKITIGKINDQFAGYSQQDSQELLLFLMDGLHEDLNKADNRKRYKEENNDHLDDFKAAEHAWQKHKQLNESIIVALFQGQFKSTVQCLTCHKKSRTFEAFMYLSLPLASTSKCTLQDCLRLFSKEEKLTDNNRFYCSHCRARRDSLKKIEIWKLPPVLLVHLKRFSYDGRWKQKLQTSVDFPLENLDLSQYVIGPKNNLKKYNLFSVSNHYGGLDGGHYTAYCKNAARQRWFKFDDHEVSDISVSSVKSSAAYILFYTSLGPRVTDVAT
USP28 block: blocks human USP28 ubiquitin-rhodamine cleavage; purified USP28, Ub-rhodamine cleavage fluorescence, 30 min; 47,000 tested, 3% active; inhibition, % at 25 µM; Q96RU2
Each line names hits and unclear results; the compound was inactive in the other large screens. Compounds with a hit are over-represented: about 14% of the library has one in this group of screens. Cut-off read from the data, not from the text of the source: active = inhibition above about 30%; inactive = the rest.

Cc1ccc2c(C(=O)CN3CCN(Cc4ccccc4)CC3)c(C)[nH]c2c1	none
COc1ccc(Cn2c(C(=O)O)c(CNCc3cccs3)c3ccccc32)cc1	none
COc1ccccc1OC(C)C(=O)Nc1noc(-c2ccccc2)n1 (stereo not given)	none
Cc1ccc2oc(SCC(=O)Nc3ccccc3F)nc2n1	none
Cc1ccc(-n2c(-c3ccccc3)cn3c4c(=O)[nH]c(=O)n(C)c4nc23)cc1Cl	USP30 block 34.1, USP17 block 52.2
CC(C)Cn1c(=O)c2ccccc2n2c(CCC(=O)NCC3CCCO3)nnc12 (stereo not given)	USP30 block 34.9
COCCCn1c(C(=O)NCc2ccc(F)cc2)cc2c(=O)n3ccccc3nc21	USP17 block 38
O=c1[nH]c2cc3c(cc2cc1CNCc1ccc2c(c1)OCO2)OCCO3	none
O=C(c1ccccc1)N1CC[C@@H]2CN(C(=O)c3ccc(F)cc3)[C@@H]2C1	none
O=C(/C=C\c1ccccc1)Nc1c2c(nn1-c1ccc(F)cc1)CS(=O)(=O)C2	none (no result: USP30 block, USP28 block)
Fc1ccccc1Cc1nc(-c2ccc3nncn3c2)no1	USP28 block 52.5 (no result: USP17 block)
COc1cnc(CSc2ncccn2)cc1OCC(=O)Nc1cc(C)ccc1C	USP30 block 55
O=C(CCc1nnc2n(Cc3ccccc3)c(=O)c3ccccc3n12)NCC1CCCO1 (stereo not given)	USP30 block 30.5
COc1ccc2c(c1)c1nc(C)sc1n2CCN1CCOCC1	USP8 block 43
COc1cc(OC)c(OC)cc1CN1CCC(N2CCc3ccccc3C2)CC1	none
Clc1ccc(CCNc2ncnc3[nH]ncc23)cc1	none
O=C(CSc1ncnc2c1oc1ccccc12)NCCc1ccccc1	USP30 block 36.5, USP17 block 64.2
Cc1nn(-c2ccc(-c3ccccc3)nn2)c(C)c1S(=O)(=O)NC(C)C	USP17 block 37.5
CCOc1ccc(NC(=O)c2cc(-c3ccc(OC)c(OC)c3)nc3ccccc23)cc1	none
CCC(C(=O)OCC(=O)c1c(C)[nH]c2ccccc12)c1ccccc1 (stereo not given)	none
COC(=O)c1ccccc1NC(=O)c1ccc2c(c1)OCCCO2	none
O=C(COc1ccc2ccccc2c1)Nc1cccc2ccccc12	USP30 block 46.3, USP17 block 64.8, USP8 block 35.6
Cc1ccc(C(=O)Nc2ncn(CC(=O)Nc3ccccc3)n2)cc1	USP30 block 41
CC1CCc2c(sc3nc(CCC(=O)NCc4ccc5c(c4)OCO5)[nH]c(=O)c23)C1 (stereo not given)	USP8 block 45.1
CC(C)CC(=O)N1CCc2nc(C(=O)N3CCOCC3)sc2CC1	none
Cc1nn(-c2ccc(Cl)cc2)c2[nH]c(=O)c(CNCc3ccc4c(c3)OCO4)cc12	USP8 block 81
O=S(=O)(Nc1ccc2[nH]ncc2c1)c1ccc(Cl)cc1F	USP8 block 37.0
Cn1cnnc1-c1cccc(NC(=O)Nc2cccc3ccccc23)c1	USP17 block 42, USP8 block 70
COc1ccc(CCNC(=O)C(=O)c2c(C)n(C)c3ccccc23)cc1OC	USP17 block 48
Cc1nc(N(Cc2ccccc2)C(=O)CN2CCCCC2)sc1-c1ccccc1	none
Cc1nc(N2CCC(C)CC2)ncc1-c1cc(=O)[nH]c(N2c3ccccc3CC2C)n1 (stereo not given)	USP8 block 44.2
Cc1cccc(-n2c(=O)[nH]c3c(C(N)=O)nc(-c4ccccn4)nc32)c1	none
COCCCn1c(C(=O)NCc2ccccc2Cl)cc2c(=O)n3ccccc3nc21	none
CC(C)(C)C(=O)N1CCCC(c2cncc(N3CC4(CCCCC4)OC3=O)n2)C1 (stereo not given)	USP30 block 45
COc1ccc(C(=O)N2CCC(c3nc4c(nnn4Cc4cc(C)ccc4C)c(=O)[nH]3)CC2)cc1	USP30 block 30, USP17 block 36
O=C(Cn1cnc(NC(=O)c2ccc(F)cc2)n1)Nc1ccccc1	none
Cc1nccn1-c1cccc(C2CCN(C(=O)c3ccn[nH]3)CC2)n1	none
COc1ccc(OC)c2c(C)cc(N3CCN(S(=O)(=O)c4ccc5c(c4)CCCN5S(C)(=O)=O)CC3)nc12	USP30 block 38, USP17 block 98, USP28 block 44
COc1ccc(C(=O)/C=C\c2cn(CCC(=O)O)nc2-c2ccc(OC)c(OC)c2)cc1	none
COc1ccc(-c2cc(C(=O)Nc3ccnn3Cc3ccccc3)no2)cc1	USP30 block 32.0, USP17 block 36.5
CN1C(=O)COc2ccc(NC(=O)c3cc(-c4ccccc4)on3)cc21	USP17 block 74
Fc1ccc(-c2cnc(N3CCN(c4ccccn4)CC3)nc2)cc1	USP30 block 31
Cc1cc(F)ccc1NC(=O)C1Nc2ccccc2S(=O)(=O)N1 (stereo not given)	none
c1ccc(-c2nc(N3CCc4ccccc4C3)c3ccccc3n2)cc1	none (no result: USP30 block, USP28 block)
CC(C)c1ccc(NC(=O)c2cc3ncc(Br)cn3n2)cc1	USP17 block 51.6, USP8 block 61.1
O=C(Cc1noc2ccccc12)NCC(=O)Nc1ccc(Cl)cc1	USP17 block 77
NC(=O)c1ccccc1NC(=O)COc1ccc2c(c1)oc(=O)c1ccccc12	USP8 block 55.2
O=C(Nc1ccc2c(c1)OCCO2)Nc1nnc(CC(=O)N2CCOCC2)s1	none
Fc1ccc(Nc2nc(-c3ccccn3)nc3ccccc23)cc1	USP30 block 31, USP17 block 39
COc1cnc(CSc2ncccn2)cc1OCC(=O)Nc1cccc(F)c1	USP30 block 32
CCn1cc(-c2cc(C(=O)Nc3cnn(Cc4cccc(F)c4)c3)c3ccccc3n2)cn1	USP17 block 62.9
COc1ccccc1N1CCn2c(nc3cc(NS(C)(=O)=O)ccc32)C1	USP17 block 40
Nc1nccc(-c2ccc3c(c2)CCC3)n1	none
O=C(CCc1nnc2n(Cc3ccccc3)c(=O)c3ccccc3n12)NCc1ccccn1	none
COc1cc(/C=C2\CCn3c2nc2cc(Cl)ccc2c3=O)cc(OC)c1OC	none
COc1ccc2c(c1)c1ncn(Cc3ccc4c(c3)OCO4)c(=O)c1n2C	USP30 block 48.4, USP17 block 35.5
CNC(=O)C1CN(C(=O)Nc2ccc(F)cc2F)CC12CCCC2 (stereo not given)	none
O=C1CC(=O)CC(c2cccc(C(F)(F)F)c2)C1	none
Cc1cc(C(=O)Nc2ccc3c(c2)OCCO3)no1	USP28 block 63.3
Cc1ccc(NCCn2c(C)cn3c4c(=O)[nH]c(=O)n(C)c4nc23)cc1	none (no result: USP30 block, USP28 block)
COc1ccc(CC(=O)NCc2ccc3c(c2)cc(C)n3C)cc1OC	none
Cc1nc2cc(N3CC(C(=O)Nc4ccc(F)cc4C)CC3=O)ccc2o1 (stereo not given)	USP30 block 75.7, USP17 block 62.8
NC(=O)c1nc(-c2cccnc2)nc2c1[nH]c(=O)n2-c1ccc2c(c1)OCO2	USP17 block 46.1, USP8 block 53.1, USP28 block 53.0
O=C(CSc1ncnc2c1oc1ccccc12)Nc1cccc2ccccc12	none
O=C(CC1SC(N2CCOCC2)=NC1=O)Nc1cccc([N+](=O)[O-])c1 (stereo not given)	USP30 block 31.1

Screens: PubChem BioAssay, Buhrlage Lab, Dana-Farber Cancer Institute and Novartis Institutes for BioMedical Research (Cambridge, Mass)
